Measurements published in the supplement of paper PMC11732987, “Enantioselective OTUD7B fragment discovery through chemoproteomics screening and high-throughput optimisation” (Communications Chemistry, 2025).

What was measured:
Assay in all cases: log2 ratio of Biotin-Ahx-Ub-VS probe labelling (fragment/DMSO); higher = less target engagement (more negative = stronger competition), active = hit call of the paper (q ≤ 0.05, log2 ratio ≤ -1)
Details in all cases: compound concentration: 200 uM; treatment time: 3 h
USP19 = molecular target: T1, USP19 (UniProt O94966)
T1 sequence (whole entry): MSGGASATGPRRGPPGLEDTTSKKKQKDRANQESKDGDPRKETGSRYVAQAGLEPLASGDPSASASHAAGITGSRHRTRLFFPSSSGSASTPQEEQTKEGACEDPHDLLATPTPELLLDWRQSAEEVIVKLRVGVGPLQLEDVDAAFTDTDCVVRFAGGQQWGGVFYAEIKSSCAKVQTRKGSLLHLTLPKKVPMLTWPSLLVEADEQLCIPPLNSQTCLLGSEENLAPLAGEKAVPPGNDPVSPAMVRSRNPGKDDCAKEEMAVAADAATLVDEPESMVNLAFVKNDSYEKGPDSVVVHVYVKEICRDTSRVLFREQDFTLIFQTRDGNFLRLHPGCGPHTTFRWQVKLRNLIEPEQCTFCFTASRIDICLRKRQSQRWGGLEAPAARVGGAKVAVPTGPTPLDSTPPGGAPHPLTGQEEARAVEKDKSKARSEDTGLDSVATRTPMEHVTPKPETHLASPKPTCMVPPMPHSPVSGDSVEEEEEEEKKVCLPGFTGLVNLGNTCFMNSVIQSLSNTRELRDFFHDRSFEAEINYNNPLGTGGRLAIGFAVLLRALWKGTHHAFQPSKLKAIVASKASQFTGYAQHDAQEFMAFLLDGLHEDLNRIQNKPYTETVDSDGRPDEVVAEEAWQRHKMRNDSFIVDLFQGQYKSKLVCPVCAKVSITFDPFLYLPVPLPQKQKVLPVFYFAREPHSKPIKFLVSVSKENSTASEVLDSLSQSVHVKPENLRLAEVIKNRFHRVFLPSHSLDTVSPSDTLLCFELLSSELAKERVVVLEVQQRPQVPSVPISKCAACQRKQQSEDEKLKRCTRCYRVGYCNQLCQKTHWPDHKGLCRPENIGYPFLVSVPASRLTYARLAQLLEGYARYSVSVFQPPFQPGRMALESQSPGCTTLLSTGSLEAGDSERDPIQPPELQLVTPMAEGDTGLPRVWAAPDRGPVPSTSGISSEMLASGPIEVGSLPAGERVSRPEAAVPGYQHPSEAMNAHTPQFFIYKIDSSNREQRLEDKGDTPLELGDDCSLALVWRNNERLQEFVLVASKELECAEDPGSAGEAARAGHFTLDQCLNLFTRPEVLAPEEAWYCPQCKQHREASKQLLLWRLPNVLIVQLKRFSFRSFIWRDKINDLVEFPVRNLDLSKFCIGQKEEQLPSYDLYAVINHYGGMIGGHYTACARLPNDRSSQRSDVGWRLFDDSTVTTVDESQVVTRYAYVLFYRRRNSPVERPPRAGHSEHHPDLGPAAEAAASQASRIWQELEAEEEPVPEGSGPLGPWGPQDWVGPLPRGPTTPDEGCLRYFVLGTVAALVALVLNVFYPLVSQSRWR
How it was run: (§1)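 The table lists average log2 ratios of fragment over vehicle, from an unpaired t-test on global-median-normalised Spectronaut label-free quantities. Proteins with ≥2 unique peptides were used. Samples were HEK293T lysate (495 µg) treated in triplicate with fragment at 200 µM or vehicle for 3 h, then with Biotin-Ahx-Ub-VS (0.5 µM final) for 1 h, with labelled DUBs NeutrAvidin-enriched and run by diaPASEF LC-MS/MS.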

USP22 = molecular target: T2, USP22 (UniProt Q9UPT9)
T2 sequence (whole entry): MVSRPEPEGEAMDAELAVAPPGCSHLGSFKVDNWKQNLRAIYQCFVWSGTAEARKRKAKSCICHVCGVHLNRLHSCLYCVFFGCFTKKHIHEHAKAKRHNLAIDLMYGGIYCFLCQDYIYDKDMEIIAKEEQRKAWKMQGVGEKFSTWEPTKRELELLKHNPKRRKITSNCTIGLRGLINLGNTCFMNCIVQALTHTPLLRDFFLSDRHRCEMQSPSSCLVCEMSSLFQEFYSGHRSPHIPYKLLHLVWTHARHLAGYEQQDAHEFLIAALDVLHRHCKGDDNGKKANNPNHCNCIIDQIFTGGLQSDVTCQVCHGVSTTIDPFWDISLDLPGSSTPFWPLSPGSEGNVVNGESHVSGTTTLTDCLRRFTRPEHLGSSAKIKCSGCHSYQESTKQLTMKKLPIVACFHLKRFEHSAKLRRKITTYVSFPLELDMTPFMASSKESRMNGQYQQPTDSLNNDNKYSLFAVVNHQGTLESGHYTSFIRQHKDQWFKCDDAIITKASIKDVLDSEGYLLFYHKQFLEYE
How it was run: as §1

USP24 = USP24 (UniProt Q9UPU5)
How it was run: as §1

USP25 = molecular target: T3, USP25 (UniProt Q9UHP3)
T3 sequence (whole entry): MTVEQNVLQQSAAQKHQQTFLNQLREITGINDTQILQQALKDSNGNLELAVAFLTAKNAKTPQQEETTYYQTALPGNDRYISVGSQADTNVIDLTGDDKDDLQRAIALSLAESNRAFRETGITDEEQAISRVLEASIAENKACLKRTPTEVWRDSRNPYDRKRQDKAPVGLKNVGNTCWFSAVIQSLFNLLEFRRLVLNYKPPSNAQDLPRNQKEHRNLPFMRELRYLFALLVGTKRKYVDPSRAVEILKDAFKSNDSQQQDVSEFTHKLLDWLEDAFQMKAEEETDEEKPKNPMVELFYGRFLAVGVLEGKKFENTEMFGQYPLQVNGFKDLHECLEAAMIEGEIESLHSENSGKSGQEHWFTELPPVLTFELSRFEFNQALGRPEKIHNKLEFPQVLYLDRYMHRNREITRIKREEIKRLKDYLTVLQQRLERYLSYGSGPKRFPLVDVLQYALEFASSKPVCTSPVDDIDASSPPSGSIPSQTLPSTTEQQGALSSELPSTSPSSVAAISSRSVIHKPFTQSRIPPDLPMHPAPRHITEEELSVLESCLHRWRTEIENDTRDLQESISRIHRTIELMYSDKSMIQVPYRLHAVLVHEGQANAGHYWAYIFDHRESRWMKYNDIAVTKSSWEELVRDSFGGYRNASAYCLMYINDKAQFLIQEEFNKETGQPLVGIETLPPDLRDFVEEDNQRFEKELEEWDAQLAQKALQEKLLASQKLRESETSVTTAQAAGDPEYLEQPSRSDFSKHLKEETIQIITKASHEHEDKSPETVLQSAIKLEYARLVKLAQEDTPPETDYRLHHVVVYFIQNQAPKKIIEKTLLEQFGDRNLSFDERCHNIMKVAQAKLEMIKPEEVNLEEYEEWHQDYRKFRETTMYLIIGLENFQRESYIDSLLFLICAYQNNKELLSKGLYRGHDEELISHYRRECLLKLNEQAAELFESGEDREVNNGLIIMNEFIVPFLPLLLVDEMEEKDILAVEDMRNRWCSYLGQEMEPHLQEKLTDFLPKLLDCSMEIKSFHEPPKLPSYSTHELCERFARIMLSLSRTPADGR
How it was run: as §1

USP28 = molecular target: T4, USP28 (UniProt Q96RU2)
T4 sequence (whole entry): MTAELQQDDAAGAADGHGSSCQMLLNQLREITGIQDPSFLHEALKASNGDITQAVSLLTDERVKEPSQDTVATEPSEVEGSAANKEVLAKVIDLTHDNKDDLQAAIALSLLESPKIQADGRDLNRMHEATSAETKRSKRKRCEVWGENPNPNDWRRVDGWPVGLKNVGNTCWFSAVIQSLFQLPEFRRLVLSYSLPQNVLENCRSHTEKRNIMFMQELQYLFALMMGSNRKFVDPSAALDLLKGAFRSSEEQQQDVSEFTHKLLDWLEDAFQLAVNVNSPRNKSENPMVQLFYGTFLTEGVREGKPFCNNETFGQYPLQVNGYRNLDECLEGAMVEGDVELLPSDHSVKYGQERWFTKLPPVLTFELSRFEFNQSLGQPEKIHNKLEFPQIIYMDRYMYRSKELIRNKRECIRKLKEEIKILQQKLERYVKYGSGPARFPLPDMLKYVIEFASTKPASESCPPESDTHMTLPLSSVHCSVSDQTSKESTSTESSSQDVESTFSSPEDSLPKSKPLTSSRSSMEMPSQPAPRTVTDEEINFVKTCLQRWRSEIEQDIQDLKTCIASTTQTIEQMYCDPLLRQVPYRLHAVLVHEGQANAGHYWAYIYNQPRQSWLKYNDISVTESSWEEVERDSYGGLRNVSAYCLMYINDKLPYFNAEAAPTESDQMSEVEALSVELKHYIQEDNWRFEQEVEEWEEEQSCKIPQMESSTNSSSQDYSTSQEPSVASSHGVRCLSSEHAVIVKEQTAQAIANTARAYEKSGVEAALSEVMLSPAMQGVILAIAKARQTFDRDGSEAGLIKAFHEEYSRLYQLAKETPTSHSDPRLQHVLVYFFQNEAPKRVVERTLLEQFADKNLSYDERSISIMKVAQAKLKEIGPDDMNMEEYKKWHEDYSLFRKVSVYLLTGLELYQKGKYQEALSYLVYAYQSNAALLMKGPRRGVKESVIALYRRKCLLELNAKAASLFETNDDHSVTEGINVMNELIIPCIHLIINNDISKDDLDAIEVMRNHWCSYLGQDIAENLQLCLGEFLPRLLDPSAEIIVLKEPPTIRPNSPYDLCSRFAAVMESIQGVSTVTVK
How it was run: as §1

Measured: log2 ratio of Biotin-Ahx-Ub-VS probe labelling

USP24, sequence (Q9UPU5 whole entry): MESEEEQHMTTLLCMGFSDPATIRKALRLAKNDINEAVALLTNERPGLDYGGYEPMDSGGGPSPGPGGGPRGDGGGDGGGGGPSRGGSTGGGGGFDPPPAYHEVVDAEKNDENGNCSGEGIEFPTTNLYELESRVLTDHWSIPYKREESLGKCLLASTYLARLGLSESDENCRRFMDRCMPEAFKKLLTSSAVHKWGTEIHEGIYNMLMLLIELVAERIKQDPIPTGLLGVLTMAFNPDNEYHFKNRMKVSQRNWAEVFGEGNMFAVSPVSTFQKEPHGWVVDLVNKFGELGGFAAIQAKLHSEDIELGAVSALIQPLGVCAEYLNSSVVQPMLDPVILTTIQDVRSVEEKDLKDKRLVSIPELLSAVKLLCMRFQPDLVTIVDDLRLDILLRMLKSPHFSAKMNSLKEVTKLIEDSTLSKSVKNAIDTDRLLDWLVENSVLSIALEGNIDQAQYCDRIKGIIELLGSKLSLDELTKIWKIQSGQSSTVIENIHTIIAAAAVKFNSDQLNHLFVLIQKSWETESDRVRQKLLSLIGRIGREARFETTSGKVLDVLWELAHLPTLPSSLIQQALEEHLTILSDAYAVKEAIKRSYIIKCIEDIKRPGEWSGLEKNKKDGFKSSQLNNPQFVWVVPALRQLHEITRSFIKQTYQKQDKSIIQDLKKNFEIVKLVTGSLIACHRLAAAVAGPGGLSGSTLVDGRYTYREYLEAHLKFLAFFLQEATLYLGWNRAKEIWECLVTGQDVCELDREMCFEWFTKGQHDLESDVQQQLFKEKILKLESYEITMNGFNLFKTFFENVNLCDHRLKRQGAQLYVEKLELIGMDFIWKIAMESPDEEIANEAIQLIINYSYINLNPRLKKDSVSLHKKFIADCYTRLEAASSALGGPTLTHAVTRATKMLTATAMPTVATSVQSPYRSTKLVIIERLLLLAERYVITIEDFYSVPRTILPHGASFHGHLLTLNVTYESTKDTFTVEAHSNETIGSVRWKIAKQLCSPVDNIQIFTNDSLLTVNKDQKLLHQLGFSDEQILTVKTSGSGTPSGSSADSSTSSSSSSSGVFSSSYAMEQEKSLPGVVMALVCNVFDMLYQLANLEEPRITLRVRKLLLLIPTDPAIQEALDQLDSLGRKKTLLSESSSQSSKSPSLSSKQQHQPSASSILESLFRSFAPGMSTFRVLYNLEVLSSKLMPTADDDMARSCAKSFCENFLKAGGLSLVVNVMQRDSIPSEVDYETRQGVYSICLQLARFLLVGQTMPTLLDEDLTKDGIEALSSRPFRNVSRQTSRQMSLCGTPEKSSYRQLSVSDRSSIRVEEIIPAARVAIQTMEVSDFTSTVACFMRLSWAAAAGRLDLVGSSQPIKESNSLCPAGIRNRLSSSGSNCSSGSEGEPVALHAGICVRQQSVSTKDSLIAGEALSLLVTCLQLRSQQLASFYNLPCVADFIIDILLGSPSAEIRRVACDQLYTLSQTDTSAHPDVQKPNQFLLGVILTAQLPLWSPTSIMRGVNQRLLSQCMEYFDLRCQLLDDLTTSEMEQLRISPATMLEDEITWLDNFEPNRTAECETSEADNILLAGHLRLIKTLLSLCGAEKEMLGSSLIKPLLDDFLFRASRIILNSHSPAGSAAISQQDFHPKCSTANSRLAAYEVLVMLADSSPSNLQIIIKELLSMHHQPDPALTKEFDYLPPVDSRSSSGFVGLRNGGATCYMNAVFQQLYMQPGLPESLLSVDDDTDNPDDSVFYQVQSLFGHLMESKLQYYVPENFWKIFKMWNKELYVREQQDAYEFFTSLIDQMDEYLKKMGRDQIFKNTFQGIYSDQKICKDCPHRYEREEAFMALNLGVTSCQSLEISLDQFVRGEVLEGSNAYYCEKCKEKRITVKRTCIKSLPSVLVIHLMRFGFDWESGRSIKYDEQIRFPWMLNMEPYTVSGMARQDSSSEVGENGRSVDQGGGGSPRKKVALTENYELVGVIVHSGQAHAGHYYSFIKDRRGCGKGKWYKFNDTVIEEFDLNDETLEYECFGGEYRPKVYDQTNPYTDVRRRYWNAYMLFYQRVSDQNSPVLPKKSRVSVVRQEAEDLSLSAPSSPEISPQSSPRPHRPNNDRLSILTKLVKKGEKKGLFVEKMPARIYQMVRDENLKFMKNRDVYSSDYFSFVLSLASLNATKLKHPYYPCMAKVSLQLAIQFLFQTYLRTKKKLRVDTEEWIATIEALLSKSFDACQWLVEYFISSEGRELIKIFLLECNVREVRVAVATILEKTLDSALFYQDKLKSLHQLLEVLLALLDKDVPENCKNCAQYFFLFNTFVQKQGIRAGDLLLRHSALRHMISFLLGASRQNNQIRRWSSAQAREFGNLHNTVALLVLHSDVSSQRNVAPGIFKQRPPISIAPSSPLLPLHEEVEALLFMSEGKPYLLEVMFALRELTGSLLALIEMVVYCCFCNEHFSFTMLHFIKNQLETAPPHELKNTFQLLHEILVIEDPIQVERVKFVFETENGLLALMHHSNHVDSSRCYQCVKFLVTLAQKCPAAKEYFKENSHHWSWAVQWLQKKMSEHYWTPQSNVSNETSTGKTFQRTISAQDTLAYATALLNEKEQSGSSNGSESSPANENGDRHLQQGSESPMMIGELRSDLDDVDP

CC(NC(=O)CCl)c1cccc2ccccc12 (stereo not given)
inactive: USP19 -0.242 | USP22 -0.925 | USP24 -0.343 | USP25 -0.33 | USP28 -0.501
